For five compounds, outcome and AC50 results are on record in PubChem BioAssay (EPA / NIEHS).

Several values for one entry are separate records, joined by “and”; a condition that tells them apart may be missing. Identical values can stand only once. Inconclusive results are not listed. A structure can be active in one record and inactive in another. Activity calls are given as the source filed them. How the source made its calls, unless noted: active means hit-call score of the fitted dose curve at least 0.9, where 1 is the maximum; inactive means score below 0.9.

Test [1] addresses Transcriptional activator Myb (Homo sapiens) (UniProt P10242). The test is described as follows: ATG_Myb_CIS: Attagene CIS-FACTORIAL HepG2 Assay for human Myeloblastosis (Myb) Proto-Oncogene Transcription Factor (AID 2282986). The following applies: HepG2 Attagene CIS-FACTORIAL Myb reporter transcription; actives raise or lower the signal. Put shortly:
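Endogenous transcription factor activity at a Myb-responsive cis element is reported in human liver HepG2 cells after 24 h chemical treatment. Reporter mRNA is detected by RT-PCR and capillary electrophoresis fluorescence, with DMSO as baseline.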

For test [2], the target named is Nuclear respiratory factor 1 (Homo sapiens) (UniProt Q16656). The test is described as follows: ATG_NRF1_CIS: Attagene CIS-FACTORIAL HepG2 Assay for human Nuclear Respiratory Factor 1 (NRF1) Orphan Gene (AID 2282987). The settings on record: HepG2 NRF1 cis-element reporter, Attagene multiplex; actives raise or lower the signal. The essentials: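 Human hepatoma HepG2 cells carrying transfected promoter-regulated reporter units were incubated with test chemicals for 24 h. Reporter transcripts were measured by RT-PCR plus capillary electrophoresis, and endpoints derived by bidirectional fitting with DMSO as baseline.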

A short description of test [3]: ATG_NFI_CIS: Attagene CIS-FACTORIAL HepG2 Assay for human Nuclear Factor I (NFI) (AID 2282989). The settings on record: HepG2 cis-regulatory reporter, NFI response element transcription; actives raise or lower the signal. The essentials: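 HepG2, transient MRTU, 24 h exposure; RNA→cDNA→PCR→FAM label→HpaI→CE fluorescence. Bidirectional fit, DMSO = baseline.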
The target of test [4] is Myc proto-oncogene protein (Homo sapiens) (UniProt P01106). The experiment in a line: ATG_Myc_CIS: Attagene CIS-FACTORIAL HepG2 Assay for human Myelocytomatosis (Myc) Proto-Oncogene Transcription Factor (AID 2282990). The settings on record: HepG2, Attagene cis-reporter transcription factor activity; actives raise or lower the signal. Put shortly:
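Transiently transfected HepG2 cells bearing cis-promoter reporter units for endogenous transcription factors; 24 h exposure. Reporter mRNA measured by RT-PCR, 6-FAM primer extension, HpaI cut and capillary electrophoresis; bidirectional fit relative to DMSO.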

Test [5] is described as follows: ATG_NRF2_ARE_CIS: Attagene CIS-FACTORIAL HepG2 Assay for human Nuclear Factor Erythroid 2 Related Factor 2 (NFR2) response to Antioxidant Response Elements (ARE) (AID 2282992).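 On AC50: reporter mRNA level measured by RT-PCR and capillary electrophoresis fluorescence.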 The settings on record: HepG2 Attagene ARE/NRF2 reporter, transcription factor activity; actives raise or lower the signal. Put shortly: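 Endogenous transcription factor activity in human liver HepG2 cells is tracked via a cis-element-driven reporter within a multiplexed set. mRNA induction is read by RT-PCR and capillary electrophoresis after 24 h, with DMSO as baseline.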

A short description of test [6]: ATG_Oct_MLP_CIS: Attagene CIS-FACTORIAL HepG2 Assay for human Octamer-Binding Transcription Factor (Oct) (AID 2282993). The following applies: HepG2 Attagene cis-factorial Oct reporter, mRNA; actives raise or lower the signal. Put shortly: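 Multiplexed cis-reporter assay in human liver HepG2 cells, 24 h incubation. Reporter RNA amplified and labelled, then resolved by capillary electrophoresis; DMSO serves as negative control and baseline.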

Test [7] deals with Peroxisome proliferator-activated receptor gamma (Homo sapiens) (UniProt P37231). The experiment in a line: ATG_PPARg_TRANS: Attagene TRANS-FACTORIAL HepG2 Assay for human Peroxisome Proliferator-activated Receptor-gamma (PPARg) (AID 2283007; active means hit-call score of the fitted dose curve at least 0.9, where 1 is the maximum). Put shortly: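 Human hepatoma HepG2, transient MRTU transfection, 24 h treatment. mRNA reporter signal by RT-PCR plus capillary electrophoresis, fluorescence detection; fitted for increase over DMSO negative control.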

For test [8], the target named is Nuclear receptor subfamily 1 group I member 2 (Homo sapiens) (UniProt O75469). The experiment in a line: ATG_PXR_TRANS: Attagene TRANS-FACTORIAL HepG2 Assay for human Pregnane X Receptor (PXR) (AID 2283008; active means hit-call score of the fitted dose curve at least 0.9, where 1 is the maximum). Put shortly:
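HepG2 transfected (FuGene 6) with GAL4-UAS reporter units + PXR-Gal4 chimera; dosed 24 h. Total RNA → oligo(dT) RT → PCR → 6-FAM primer extension → HpaI cut → CE. Gain-of-signal vs DMSO.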

Test [9] deals with human Retinoic Acid Receptor gamma (RARg), RARG (gene 5916) (UniProt P13631). The experiment in a line: ATG_RARg_TRANS: Attagene TRANS-FACTORIAL HepG2 Assay for human Retinoic Acid Receptor gamma (RARg) (AID 2283009; active means hit-call score of the fitted dose curve at least 0.9, where 1 is the maximum). Put shortly: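 Transactivation of exogenous RARg-Gal4 fusion measured as reporter transcript induction after 24 h in transfected HepG2 cells. RNA reverse-transcribed, amplified, fluorescently labeled and resolved by capillary electrophoresis; increase relative to DMSO.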

Test [10] deals with Cellular tumor antigen p53 (Homo sapiens) (UniProt P04637). The test is described as follows: ATG_p53_CIS: Attagene CIS-FACTORIAL HepG2 Assay for human p53 Transcription Factor (AID 2282994). The following applies: HepG2 p53 cis-element reporter, Attagene mRNA; actives raise or lower the signal. The essentials: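 Steps: transfect HepG2 with multiplexed cis reporter constructs; dose chemicals 24 h; extract RNA, reverse-transcribe, PCR-amplify reporter sequences; FAM-label, HpaI-digest, resolve fragments by CE. Activity fitted both directions relative to DMSO.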

Test [11] can be described thus: BSK_3C_TissueFactor: BioMAP Diversity Plus: 3C Assay for Tissue Factor Biomarker Activity (AID 2282997). The following applies: BioMAP 3C HUVEC, tissue factor biomarker readout; actives raise or lower the signal. Put shortly: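 In this endothelial system, HUVEC are treated for 24 h and Tissue Factor is assessed by ELISA, normalised to DMSO.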
Test [12] is described as follows: BSK_3C_uPAR: BioMAP Diversity Plus: 3C Assay for Urokinase-type plasminogen activator receptor (uPAR) Biomarker Activity (AID 2282998). The settings on record: BioMAP 3C HUVEC, uPAR biomarker ELISA; actives raise or lower the signal. The essentials:
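Dose primary human umbilical vein endothelial cells, incubate 24 h, measure cell-surface uPAR by ELISA, then fit the signal in both directions against the DMSO negative control.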

The nature of test [13]: BSK_3C_VCAM1: BioMAP Diversity Plus: 3C Assay for Vascular cell adhesion molecule 1 (VCAM1) Biomarker Activity (AID 2282999). The following applies: BioMAP 3C HUVEC, VCAM1 ELISA, cytokine-stimulated; actives raise or lower the signal. The essentials:
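HUVEC primary cells, 24 h compound exposure; VCAM-1 by ELISA; gain/loss of signal fitted bidirectionally vs DMSO baseline.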

A short description of test [14]: BSK_4H_Eotaxin3: BioMAP Diversity Plus: 4H Assay for Eotaxin 3 Biomarker Activity (AID 2283000).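 On outcome: CCL26 protein level quantified by ELISA in parallel with SRB cytotoxicity check.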 The settings on record: primary human endothelial cells (HUVEC); actives raise or lower the signal. Put shortly:
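ELISA quantitation of CCL26 (Eotaxin-3) protein from chemically dosed human vascular endothelial cells at 24 h; increases and decreases both scored relative to DMSO-treated baseline.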

The target of test [15] is human Peroxisome Proliferator-activated Receptor delta (PPARd), PPARD (gene 5467) (UniProt Q03181). The test is described as follows: ATG_PPARd_TRANS: Attagene TRANS-FACTORIAL HepG2 Assay for human Peroxisome Proliferator-activated Receptor delta (PPARd) (AID 2283002; active means hit-call score of the fitted dose curve at least 0.9, where 1 is the maximum). Put shortly:
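HepG2 cells transiently transfected with GAL4-UAS multiplexed reporter units driven by exogenous chimeric NR-GAL4 proteins; 24 h compound exposure. Reporter mRNA measured by RT-PCR, 6-FAM primer extension, HpaI digestion and capillary electrophoresis; gain of signal fitted relative to DMSO.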

Read-out in test [16]: Intercellular Adhesion Molecule 1 (ICAM1), ICAM1 (gene 3383)
The test is described as follows: BSK_3C_ICAM1: BioMAP Diversity Plus: 3C Assay for Intercellular Adhesion Molecule 1 (ICAM1) Biomarker Activity (AID 2283003). The settings on record: primary human endothelial cells (HUVEC); actives raise or lower the signal. The essentials:
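ELISA readout of ICAM1 in human umbilical vein endothelial cells in the 3C system, taken 24 h post-dose. Gain or loss of signal versus DMSO was fitted in both directions, with SRB total-protein staining run in parallel.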

Test [17] in a line: BSK_3C_Proliferation: Cell Proliferation Assessment in the BioMAP Diversity Plus: 3C Assay (AID 2283006).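 On AC50: potency may reflect either rise or fall in cell number versus DMSO.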 The following applies: primary human endothelial cells (HUVEC). Put shortly: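 Proliferation as total protein: sulforhodamine B (0.1%) stain of TCA-fixed subconfluent human umbilical vein endothelial cells, absorbance 560 nm, 48 h after dosing. Activity fitted in both directions against DMSO baseline.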

Test [18] is described as follows: ATG_NF_kB_CIS: Attagene CIS-FACTORIAL HepG2 Assay for human Nuclear Factor Kappa B (NF-kB) (AID 2282991). The settings on record: HepG2 Attagene cis-factorial NF-kB reporter mRNA; actives raise or lower the signal. Put shortly: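 Multiplexed cis-reporter assay in transiently transfected HepG2. 24 h treatment; RNA isolated, RT-PCR, labelled fragments resolved by CE. DMSO baseline.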

Test [19] addresses human Peroxisome Proliferator-activated Receptor alpha (PPARa), PPARA (gene 5465) (UniProt Q07869). The experiment in a line: ATG_PPARa_TRANS: Attagene TRANS-FACTORIAL HepG2 Assay for human Peroxisome Proliferator-activated Receptor alpha (PPARa) (AID 2283001; active means hit-call score of the fitted dose curve at least 0.9, where 1 is the maximum). The essentials: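 HepG2, transient MRTU transfection, 24 h treatment. RT-PCR → FAM labelling → capillary electrophoresis. Fit vs DMSO, positive direction.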

Test [20] deals with Retinoic acid receptor alpha (Homo sapiens) (UniProt P10276). The experiment in a line: ATG_RARa_TRANS: Attagene TRANS-FACTORIAL HepG2 Assay for human Retinoic Acid Receptor alpha (RARa) (AID 2283005; active means hit-call score of the fitted dose curve at least 0.9, where 1 is the maximum). Put shortly:
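HepG2 transiently transfected with multiplex GAL4-UAS reporter units including a human RARa–GAL4 chimera; 24 h compound exposure. Reporter mRNA quantified by RT-PCR, 6-FAM labeling and capillary electrophoresis; gain of signal versus DMSO.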

Chain of human Peroxisome Proliferator-activated Receptor delta (PPARd), PPARD (gene 5467) (Q03181 whole entry, looked up, the tested form may be a part): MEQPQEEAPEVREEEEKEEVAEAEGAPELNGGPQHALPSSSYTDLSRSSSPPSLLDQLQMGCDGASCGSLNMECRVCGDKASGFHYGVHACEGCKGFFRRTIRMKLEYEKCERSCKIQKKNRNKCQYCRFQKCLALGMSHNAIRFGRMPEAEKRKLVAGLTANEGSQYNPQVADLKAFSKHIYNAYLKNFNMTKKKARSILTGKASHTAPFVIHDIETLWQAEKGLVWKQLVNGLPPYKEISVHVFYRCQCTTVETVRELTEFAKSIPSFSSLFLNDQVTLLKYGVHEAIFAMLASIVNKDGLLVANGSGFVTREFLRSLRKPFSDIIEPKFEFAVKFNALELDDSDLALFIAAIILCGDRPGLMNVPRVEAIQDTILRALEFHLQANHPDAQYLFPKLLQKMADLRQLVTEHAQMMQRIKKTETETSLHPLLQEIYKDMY
Chain of Nuclear receptor subfamily 1 group I member 2 (Homo sapiens) (O75469 whole entry, looked up, the tested form may be a part): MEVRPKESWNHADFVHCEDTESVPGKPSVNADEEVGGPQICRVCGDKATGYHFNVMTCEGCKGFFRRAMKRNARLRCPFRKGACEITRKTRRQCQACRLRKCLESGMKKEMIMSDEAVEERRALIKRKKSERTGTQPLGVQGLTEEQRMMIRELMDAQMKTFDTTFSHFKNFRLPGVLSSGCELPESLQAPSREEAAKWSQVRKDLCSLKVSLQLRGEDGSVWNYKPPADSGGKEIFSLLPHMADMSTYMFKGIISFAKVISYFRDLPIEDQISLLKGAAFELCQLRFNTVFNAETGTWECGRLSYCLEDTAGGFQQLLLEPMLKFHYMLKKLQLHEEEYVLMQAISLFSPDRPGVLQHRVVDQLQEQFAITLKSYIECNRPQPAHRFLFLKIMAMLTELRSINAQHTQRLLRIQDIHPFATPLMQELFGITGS
Chain of human Retinoic Acid Receptor gamma (RARg), RARG (gene 5916) (P13631 whole entry, looked up, the tested form may be a part): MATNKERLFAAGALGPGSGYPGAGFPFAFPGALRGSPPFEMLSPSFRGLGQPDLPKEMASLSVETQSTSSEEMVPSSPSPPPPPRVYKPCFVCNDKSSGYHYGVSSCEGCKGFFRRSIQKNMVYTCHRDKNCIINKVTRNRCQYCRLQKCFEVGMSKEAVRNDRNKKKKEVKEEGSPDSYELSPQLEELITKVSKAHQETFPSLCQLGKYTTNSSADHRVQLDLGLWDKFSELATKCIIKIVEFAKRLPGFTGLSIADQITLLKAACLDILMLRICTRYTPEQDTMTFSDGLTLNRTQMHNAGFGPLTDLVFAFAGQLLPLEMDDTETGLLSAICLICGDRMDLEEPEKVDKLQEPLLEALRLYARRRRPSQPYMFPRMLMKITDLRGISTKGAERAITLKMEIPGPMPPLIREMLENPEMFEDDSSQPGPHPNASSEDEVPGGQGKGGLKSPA
Chain of human Peroxisome Proliferator-activated Receptor alpha (PPARa), PPARA (gene 5465) (Q07869 whole entry, looked up): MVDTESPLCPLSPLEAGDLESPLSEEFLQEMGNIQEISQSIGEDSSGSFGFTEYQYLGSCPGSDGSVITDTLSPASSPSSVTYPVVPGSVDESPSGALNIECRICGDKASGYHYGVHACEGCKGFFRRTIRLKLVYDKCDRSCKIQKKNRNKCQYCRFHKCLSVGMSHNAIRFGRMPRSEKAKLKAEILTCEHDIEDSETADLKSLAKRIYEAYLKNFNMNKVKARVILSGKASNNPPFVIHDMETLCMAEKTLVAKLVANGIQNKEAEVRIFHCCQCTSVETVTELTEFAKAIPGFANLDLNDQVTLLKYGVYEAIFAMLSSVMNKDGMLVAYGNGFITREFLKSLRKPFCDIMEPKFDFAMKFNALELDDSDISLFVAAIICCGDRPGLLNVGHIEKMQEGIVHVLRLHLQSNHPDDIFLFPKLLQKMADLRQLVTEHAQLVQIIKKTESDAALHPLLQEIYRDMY
Chain of Cellular tumor antigen p53 (Homo sapiens) (P04637 whole entry, looked up, the tested form may be a part): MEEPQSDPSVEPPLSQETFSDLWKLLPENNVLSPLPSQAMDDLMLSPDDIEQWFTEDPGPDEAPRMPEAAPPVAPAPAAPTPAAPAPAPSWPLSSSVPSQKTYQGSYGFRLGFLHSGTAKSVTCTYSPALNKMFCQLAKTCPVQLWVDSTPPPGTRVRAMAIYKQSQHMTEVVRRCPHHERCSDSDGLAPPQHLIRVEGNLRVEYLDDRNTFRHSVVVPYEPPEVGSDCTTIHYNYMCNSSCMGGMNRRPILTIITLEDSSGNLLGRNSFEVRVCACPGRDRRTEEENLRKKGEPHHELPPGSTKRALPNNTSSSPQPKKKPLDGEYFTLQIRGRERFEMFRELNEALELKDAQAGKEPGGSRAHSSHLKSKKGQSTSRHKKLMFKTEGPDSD
Chain of Myc proto-oncogene protein (Homo sapiens) (P01106 whole entry, looked up): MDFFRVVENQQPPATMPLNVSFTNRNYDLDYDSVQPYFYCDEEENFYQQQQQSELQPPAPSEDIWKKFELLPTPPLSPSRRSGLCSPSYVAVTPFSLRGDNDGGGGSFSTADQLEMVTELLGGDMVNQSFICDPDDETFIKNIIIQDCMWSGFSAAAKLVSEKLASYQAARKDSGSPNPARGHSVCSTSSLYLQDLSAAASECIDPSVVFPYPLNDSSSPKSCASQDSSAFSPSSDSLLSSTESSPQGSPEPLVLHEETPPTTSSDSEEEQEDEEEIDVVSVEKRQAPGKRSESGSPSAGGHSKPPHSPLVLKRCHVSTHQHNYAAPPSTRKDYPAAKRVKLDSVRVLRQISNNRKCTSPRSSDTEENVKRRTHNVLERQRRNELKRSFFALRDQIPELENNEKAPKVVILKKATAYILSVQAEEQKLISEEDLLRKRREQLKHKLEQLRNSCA
Chain of Nuclear respiratory factor 1 (Homo sapiens) (Q16656 whole entry, looked up): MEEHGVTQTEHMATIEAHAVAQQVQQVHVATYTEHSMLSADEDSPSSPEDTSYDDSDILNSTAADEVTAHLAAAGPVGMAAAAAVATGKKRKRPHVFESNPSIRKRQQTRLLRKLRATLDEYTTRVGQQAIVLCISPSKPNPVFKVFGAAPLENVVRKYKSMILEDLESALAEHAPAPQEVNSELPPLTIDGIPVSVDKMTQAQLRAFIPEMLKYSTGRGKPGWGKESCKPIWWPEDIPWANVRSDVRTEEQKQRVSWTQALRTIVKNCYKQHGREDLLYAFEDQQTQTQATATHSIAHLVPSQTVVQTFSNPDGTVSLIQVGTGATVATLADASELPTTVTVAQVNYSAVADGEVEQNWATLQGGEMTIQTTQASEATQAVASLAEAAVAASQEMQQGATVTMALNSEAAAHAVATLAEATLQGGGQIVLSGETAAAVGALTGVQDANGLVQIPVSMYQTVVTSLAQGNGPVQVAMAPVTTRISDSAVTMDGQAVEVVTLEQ
Chain of Transcriptional activator Myb (Homo sapiens) (P10242 whole entry, looked up): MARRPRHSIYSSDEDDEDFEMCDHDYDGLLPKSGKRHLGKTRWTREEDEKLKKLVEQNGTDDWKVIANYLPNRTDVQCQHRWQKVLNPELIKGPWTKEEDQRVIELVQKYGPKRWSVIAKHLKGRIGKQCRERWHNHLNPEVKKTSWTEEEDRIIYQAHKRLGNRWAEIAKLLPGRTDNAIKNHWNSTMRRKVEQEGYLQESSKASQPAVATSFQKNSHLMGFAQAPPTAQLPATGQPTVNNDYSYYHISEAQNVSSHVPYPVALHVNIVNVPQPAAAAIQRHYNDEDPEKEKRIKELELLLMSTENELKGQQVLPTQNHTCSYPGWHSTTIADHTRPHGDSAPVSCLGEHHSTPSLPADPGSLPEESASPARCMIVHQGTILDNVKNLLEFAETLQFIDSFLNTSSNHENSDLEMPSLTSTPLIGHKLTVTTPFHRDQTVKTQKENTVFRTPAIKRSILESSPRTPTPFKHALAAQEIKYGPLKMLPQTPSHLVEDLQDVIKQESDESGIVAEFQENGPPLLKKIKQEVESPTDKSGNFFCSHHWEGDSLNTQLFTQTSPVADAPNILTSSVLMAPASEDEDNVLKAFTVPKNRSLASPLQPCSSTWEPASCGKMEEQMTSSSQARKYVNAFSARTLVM
Chain of Peroxisome proliferator-activated receptor gamma (Homo sapiens) (P37231 whole entry, looked up): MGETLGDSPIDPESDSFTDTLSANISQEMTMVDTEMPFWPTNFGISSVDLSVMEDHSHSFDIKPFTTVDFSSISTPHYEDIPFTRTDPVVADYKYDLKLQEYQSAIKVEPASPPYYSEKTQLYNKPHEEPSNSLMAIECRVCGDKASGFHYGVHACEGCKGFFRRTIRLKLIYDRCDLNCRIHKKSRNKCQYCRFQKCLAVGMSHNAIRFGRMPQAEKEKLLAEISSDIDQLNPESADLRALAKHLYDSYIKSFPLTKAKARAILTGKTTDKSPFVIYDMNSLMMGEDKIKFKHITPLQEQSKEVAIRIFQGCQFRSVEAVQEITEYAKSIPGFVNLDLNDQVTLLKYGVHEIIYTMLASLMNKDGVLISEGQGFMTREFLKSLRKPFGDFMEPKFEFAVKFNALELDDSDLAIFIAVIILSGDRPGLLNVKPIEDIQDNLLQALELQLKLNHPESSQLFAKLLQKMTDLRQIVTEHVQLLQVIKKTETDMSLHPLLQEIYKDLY
Chain of Retinoic acid receptor alpha (Homo sapiens) (P10276 whole entry, looked up, the tested form may be a part): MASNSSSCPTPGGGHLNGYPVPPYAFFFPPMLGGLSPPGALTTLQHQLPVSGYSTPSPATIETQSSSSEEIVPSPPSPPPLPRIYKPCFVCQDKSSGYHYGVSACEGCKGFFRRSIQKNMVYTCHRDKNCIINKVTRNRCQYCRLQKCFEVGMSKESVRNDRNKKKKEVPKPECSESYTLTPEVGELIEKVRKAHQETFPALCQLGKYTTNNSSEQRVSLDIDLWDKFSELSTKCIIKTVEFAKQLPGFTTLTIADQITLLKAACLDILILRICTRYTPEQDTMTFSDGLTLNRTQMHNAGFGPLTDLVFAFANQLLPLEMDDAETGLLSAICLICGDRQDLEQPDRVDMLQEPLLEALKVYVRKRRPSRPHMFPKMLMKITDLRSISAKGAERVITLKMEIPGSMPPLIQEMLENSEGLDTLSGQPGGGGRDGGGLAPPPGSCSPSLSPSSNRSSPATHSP

Regarding `CC(C)(C)N(NC(=O)c1ccc(Cl)cc1)C(=O)c1ccccc1`, the outcome in test [1], in [2], in [3], in [4], in [5] and in test [6] was inactive. The compound was classed as inactive in test [7], in test [8] and in test [9].
`CCOP(=S)(S)OCC`: the compound was classed as inactive in test [1], in test [2], in test [3], in test [4], in test [6] and in test [10]. The outcome in [11], in [12], in test [13], in test [14], in test [15] and in test [16] was inactive. The outcome in test [7] and in test [8] was inactive. The results for the half-maximal activity concentration (AC50) in test [5] and in test [17] were 67.4 µM (active) and 20.9 µM (active), respectively.
In the case of `OCC(F)(F)OC(F)(F)C(F)(F)OC(F)(F)C(F)(F)OC(F)(F)F`, the result in [1], in [2], in test [3], in [18], in test [5] and in test [6] was inactive. In addition, the compound was called inactive in test [10], in [19], in test [15], in [20], in test [7] and in test [8]. In [9], the call was inactive. Moreover, the concentration at half-maximal activity (AC50) in [10] is 76.8 µM (active); in [11] it was 30 µM (active) and 47.3 µM (active); in test [12] it was 43.9 µM (active) and 46.4 µM (active); in test [13], 36.1 µM (active) and 50.3 µM (active); in test [14], 22.3 µM (active) and 42.2 µM (active); in test [16], 30 µM (active). For the same compound, in test [17], the AC50 is 15.5 µM (active) and 26.1 µM (active).
Consider `Cc1ccc(N)cc1N`, for which the result in test [1], in [2], in test [3], in test [4], in test [18] and in test [5] was inactive. In addition, the compound was called inactive in [6], in test [11], in [12], in test [13], in test [14] and in [19]. For the same compound, the outcome in [16] and in test [17] was inactive.
Consider `CCCN(CCC)c1c([N+](=O)[O-])cc(C(C)C)cc1[N+](=O)[O-]`, for which the result in test [1], in test [2], in [3], in [4], in test [6] and in test [10] was inactive. Besides, the result in test [11], in [19], in test [15], in [16], in test [20] and in [7] was inactive. In addition, the call in [9] was inactive. Moreover, the concentration at half-maximal activity (AC50) in test [5] is 38.4 µM (active); in test [12], 33.7 µM (active); in [13], 25.8 µM (active); in [14], 32.1 µM (active); in test [17], 20 µM (active); in test [8], 1.49 µM (active).
